Screening results as filed in PubChem BioAssay.
Shown are actives, neighbours in structure and some others; about 0.74% of the full set was active somewhere.
APEX1 inh – qHTS Assay for Inhibitors of the Human Apurinic/apyrimidinic Endonuclease 1 (APE1); DNA repair nuclease/redox regulator APEX1 (Homo sapiens), P27695; recombinant APE1, TAMRA/BHQ-2 abasic DNA cleavage fluorescence; Potency, µM (titrated, usually from 65.8 µM), hits mostly inhibitors; hit rate 0.35% among 350,000; AID 2517, 2012; note: nearly all actives have a fitted effect of over 55% in size
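Step 1: APE1 (0.75 nM) with compound, 15 min RT. Step 2: add 50 nM fluorophore/quencher THF duplex. Step 3: three fluorescence reads 60 s apart (525/598 nm); read 3 minus read 1 = reaction progress.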
BLM inh – qHTS Assay for Inhibitors of Bloom's syndrome helicase (BLM); recombinant BLM DNA unwinding, fluorescence dequenching; Potency, µM (series often up to 56.1 µM), usual class: inhibitors; AID 2528, 2010; hit rate 0.2% among 350,000; note: nearly all actives have a fitted effect of over 35% in size
FEN1 inh – qHTS Assay for the Inhibitors of Human Flap endonuclease 1 (FEN1) | P39748 | Recombinant FEN1 flap cleavage, fluorescence, 15 min | Potency, µM (doses to about 114 µM), actives largely listed as inhibitors | hit rate 0.35% among 390,000 | AID 588795, 2011; note: nearly all actives have a fitted effect of over 65% in size
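Potency values derive from four-parameter Hill fits of normalized qHTS data. The reaction used 10 nM FEN1 preincubated 15 min at room temperature with compound, then 50 nM DNA substrate, read at 0 and 15 min.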
Tb PGK inh – qHTS Assay to Find Inhibitors of Phosphoglycerate Kinase. Potency, µM (series often up to 57.5 µM), hits mostly inhibitors. AID 602233, 2012. PGK/GAPDH coupled, Kinase-Glo luminescence, 60 min. hit rate 0.043% among 380,000. Phosphoglycerate kinase, glycosomal (Trypanosoma brucei brucei), P07378; note: nearly all actives have a fitted effect of over 60% in size
Target sequence (P07378 whole entry, looked up): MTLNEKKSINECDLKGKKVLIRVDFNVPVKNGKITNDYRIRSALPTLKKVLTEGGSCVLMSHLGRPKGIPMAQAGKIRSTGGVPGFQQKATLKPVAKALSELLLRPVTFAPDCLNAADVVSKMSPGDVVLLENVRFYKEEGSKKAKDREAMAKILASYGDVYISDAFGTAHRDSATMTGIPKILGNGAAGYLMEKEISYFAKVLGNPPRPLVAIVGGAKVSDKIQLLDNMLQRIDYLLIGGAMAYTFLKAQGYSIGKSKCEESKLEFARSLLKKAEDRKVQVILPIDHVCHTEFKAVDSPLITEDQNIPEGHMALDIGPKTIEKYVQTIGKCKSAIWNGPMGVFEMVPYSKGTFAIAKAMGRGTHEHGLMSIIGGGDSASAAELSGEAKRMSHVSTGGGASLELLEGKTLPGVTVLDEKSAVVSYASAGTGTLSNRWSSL
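Luminescent ATP detection (Kinase-Glo Plus) follows a 60-minute room-temperature incubation, with wells lacking PGK as controls. Buffer: 100 mM TEA (pH 7.6), 5 mM MgCl2, 0.01% Tween-20. Coupling enzyme GAPDH (100 nM final) supplies unstable 1,3-BPG in-well.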
RECQ1 inh-1 – qHTS Assay for Inhibitors of RecQ-Like Dna Helicase 1 (RECQ1); RECQ1 DNA unwinding, red fluorescence kinetic read; Potency, µM (titrated, usually from 57.3 µM), most hits filed as inhibitors; hit rate 0.54% among 240,000; note: nearly all actives have a fitted effect of over 30% in size
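RECQ1T1 50 nM; forked duplex (20 bp + 30-nt ss tails) 200 nM, ATP 2 mM final; pH 8.0, 2 mM MgCl2, 2.5 ug/ml poly(dI-dC); 15 min compound preincubation; discontinuous kinetic read over 2 h at RT.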
RECQ1 inh conf – Confirmation qHTS Assay for Inhibitors of RecQ-Like Dna Helicase 1 (RECQ1). shares compounds with RECQ1 inh-1. RECQ1 helicase DNA unwinding, fluorescence. Potency, µM (titrated, usually from 229 µM), actives largely listed as inhibitors. hit rate 28% among 610; note: nearly all actives have a fitted effect of over 45% in size
ADP FP counter – Counterscreen for RECQ1 Inhibitors: ADP Fluorescence Polarization Displacement Assay; shares compounds with RECQ1 inh-1; Potency, µM (series often up to 228 µM), usual class: inhibitors; ADP fluorescence polarization displacement counterscreen; hit rate 27% among 530; note: nearly all actives have a fitted effect of over 45% in size
RECQ1 inh-2 – Confirmation qHTS Assay for Inhibitors of RecQ-Like Dna Helicase 1 (RECQ1) - Round 2 Cherry Picks | Potency, µM (titrated, usually from 119 µM), most hits filed as inhibitors | shares compounds with RECQ1 inh-1 | AID 504841, 2011 | recombinant RECQ1 DNA unwinding, red fluorescence | hit rate 15% among 1,100; note: nearly all actives have a fitted effect of over 50% in size
Hits are given with their value; . = inactive; ? = inconclusive; / = no result shown. Calls come from the whole dose curve; as a rule, active = well fitted curve in the direction sought with a large enough effect; inconclusive = small, poorly fitted or top-dose-only effect, or another doubt; inactive = no such curve, though single readings can be large; an effect the other way counts as inactive or inconclusive.

SMILES	APEX1 inh	BLM inh	FEN1 inh	Tb PGK inh	RECQ1 inh-1	RECQ1 inh conf	RECQ1 inh-2	others
Cc1cc(C)n2c(SCC(=O)Nc3c(C)n(C)n(-c4ccccc4)c3=O)nnc2n1	.	.	.	.	.	.	/	ADP FP counter=.
O=C1NN(c2cccc(Br)c2)C(=O)/C1=C/c1ccc(-c2cc([N+](=O)[O-])ccc2O)o1	.	.	?	?	20µM	63.1µM	/
O=C1NC2c3c(I)sc(I)c3C(=O)C2O1 (stereo not given)	/	/	.	.	/	/	/
CCOC(=O)c1sc2nc3c(SCCC#N)cc(C(=O)c4cc(F)ccc4O)cn3c(=O)c2c1C	.	.	.	.	.	/	/
CC(C)CC(=O)Nc1ccc(C(=O)Cn2nc(C(=O)O)c3ccccc3c2=O)cc1	.	.	.	.	.	.	/	ADP FP counter=.
CCC(/C=C1\Sc2ccc(OC)cc2N1CCO)=C\c1sc2ccc(OC)cc2[n+]1CCO	?	?	35.5µM	?	12.6µM	/	44.7µM
COc1c(C(CC(C)C)OC(C)=O)ccc2c1C(=O)OCc1cc(C)cc(O)c1O2 (stereo not given)	.	.	?	.	?	/	.
COc1ccc(C(C(=O)NC2CCCCC2)N(C(=O)c2ccco2)c2ccc(-n3cnnn3)c(C)c2)cc1 (stereo not given)	/	/	.	.	/	/	/
O=C1/C(=C/c2ccncc2)SC(=S)N1Cc1ccccc1	.	.	.	.	.	/	/
CCN(Cc1ccccc1)S(=O)(=O)c1c(C)n(C)c(=O)n(C)c1=O	.	/	.	.	/	/	/
CC1(C)CC(C2N3CC4(C)CN2CC(C)(C3)C4=O)CCO1 (stereo not given)	.	.	.	.	.	/	/
CC(C)OC(=O)CC(=O)c1sc2nc3c(cc2c1N)CN(C)CC3	.	.	?	.	12.6µM	/	.
Cc1ccc(C(=O)c2c(C)oc3c2C(=O)C(=O)c2ccccc2-3)cc1	.	.	.	.	?	/	56µM
COc1ccccc1-c1cc(-n2ccnc2)ncn1	.	.	/	/	.	/	/
COc1ccc(-n2cccc2/C=C2\C(=N)N3N=C(c4ccco4)SC3=NC2=O)cc1	10µM	12.6µM	?	?	?	/	7.08µM
Cc1cc2nc3ccc(=[N+](C)C)cc-3sc2cc1N	?	15.8µM	22.4µM	.	15.8µM	3.55µM	15.8µM	ADP FP counter=7.08µM
CCCOC(=O)CCCN1C(=O)/C(=C2\SC(=S)N(CCCC(=O)OCCC)C2=O)SC1=S	.	.	.	.	.	/	/
CCNc1ccc2c(Cl)cc(=O)oc2c1	.	.	.	.	35µM	/	.
COc1ccc2c(c1)O/C(=C\c1ccco1)C2=O	?	.	.	.	?	/	.
COc1ccc(S(=O)(=O)NCCCCCC(=O)O)cc1C(=O)O	.	.	.	.	.	.	/	ADP FP counter=.
CCc1nnc(NS(=O)(=O)c2ccc(NC(=S)NC(=O)/C=C/c3ccccc3)cc2)s1	?	.	.	.	?	/	?
CCN(CC)C(=O)CC(c1ccccc1)c1ccco1 (stereo not given)	.	.	.	.	?	/	?
O=C(COc1ccccc1)Nc1ccc2nc(SCC(=O)N3CCCC3)sc2c1	/	.	.	.	/	/	/
CCc1cc2c(CN3CCN(Cc4ccccc4)CC3)cc(=O)oc2cc1O	.	.	.	.	/	/	/
COc1cc(/C=N/Nc2nc(N3CCCCC3)nc(N3CCCCC3)n2)ccc1OC(=O)c1ccco1	.	.	/	/	.	/	/
SMILES	APEX1 inh	BLM inh	FEN1 inh	Tb PGK inh	RECQ1 inh-1	RECQ1 inh conf	RECQ1 inh-2	others
O=S(=O)(Nc1nc(-c2sccc2Cl)cs1)c1cc(Cl)ccc1Cl	.	.	.	.	?	/	?
CC1=Nc2ccccc2/C1=C/c1sc(=N)n(-c2nccs2)c1O	.	.	?	.	17.8µM	.	/	ADP FP counter=.
CCOC(=O)c1ccc(NC(=O)CSc2nc(C)cc(=O)[nH]2)cc1	.	.	?	.	?	/	?
CCNc1nc(NCC)n2c(SCC(=O)Nc3cc(Cl)ccc3OC)nnc2n1	?	/	.	.	/	/	/
O=C(N/N=C/c1ccc(O)c(O)c1)c1ccc(CSc2cccc3cccnc23)cc1	.	.	?	.	11µM	.	/	ADP FP counter=.
Cc1cccc(Cn2c(=O)n(CCc3ccccc3)c(=O)c3c(C)c(C)sc32)c1	/	.	.	/	/	/	/
Cc1ccc(Oc2coc3cc(OC(=O)c4cccs4)ccc3c2=O)cc1	.	.	.	.	.	/	/
CC[C@@H](C(=O)[C@@H](C)[C@@H](O)[C@H](C)[C@@H]1O[C@@H]([C@@H](CC)C(=O)O)CC[C@@H]1C)[C@H]1O[C@]2(C=C[C@@H](O)[C@]3(CC[C@@](C)([C@H]4CC[C@](O)(CC)[C@H](C)O4)O3)O2)[C@H](C)C[C@@H]1C	.	/	.	.	/	/	/
O=C(Nc1ccc(Br)cc1)C1CCCN1S(=O)(=O)c1ccc(F)cc1 (stereo not given)	/	.	.	/	/	/	/
c1ccc2oc(-c3[nH]ncc3CN3CCSCC3)cc2c1	.	.	.	.	?	/	.
Nc1ccc(C(=O)OCC(=O)N2c3ccccc3Sc3ccccc32)cc1[N+](=O)[O-]	.	.	.	.	28.2µM	/	.
CCN(CC)c1ccc(NC(=O)CSc2nc(C)cc(=O)[nH]2)cc1	.	.	.	.	.	/	/
CC1=Nc2ccccc2/C1=C/c1nc(-c2ccc(C)s2)oc1O	.	.	.	.	?	/	?
Nc1cc(=O)[nH]c(N)n1	.	.	.	.	.	/	/
Cc1cc(/C=N/Nc2ccc([N+](=O)[O-])cn2)c(C)n1-c1ccc(C(=O)O)cc1	?	?	?	.	17.8µM	?	/
Cc1n[nH]c(C)c1N1C(=O)c2cccc3c(N4CCCCCC4)ccc(c23)C1=O	.	.	.	.	28.2µM	/	79.4µM
C=CCn1c(SCC(=O)O)nnc1-c1cccs1	.	.	.	.	.	.	/	ADP FP counter=.
Cc1cccc2sc(NC(=O)CNS(=O)(=O)c3ccc(Br)s3)nc12	.	.	.	.	.	/	/
Cc1ccc(/C=C/C(=O)NCc2ccccn2)o1	?	?	.	?	?	/	17.8µM
